Results as given in PubChem BioAssay AID1159580 (chemical genetic matrix, 2015).
About 2,000 (36%) of roughly 5,500 compounds were called active. Inconclusive results (about 18%) are left out. Rule as the data show it: active = normalized growth mostly below about 0.91 (no sharp cut-off); inconclusive = no clear call, values can overlap the other calls; inactive = mostly above about 0.92. The list shows a part of the results.

Assay: chemical genetic growth profiling, strain panel (AID 1159580);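 also: tested at 20 µM; growth read once vehicle control cultures reached saturation at 30 °C; 1 = growth at the plate median or of vehicle wells; lower values mean less growth of the strain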
Settings: S. cerevisiae deletion strains, growth OD

Measured: normalized growth

CC(N)[C@H](O)c1ccc(O)c(O)c1 (some centres undefined)
inactive: locus YAL013W, strain DEP1, stronger effect = lower value 0.998 | locus YAL040C, strain CLN3, stronger effect = lower value 1.05 | locus YCL061C, strain MRC1 (second series), stronger effect = lower value 0.993 | locus YDR150W, strain NUM1, stronger effect = lower value 0.995 | locus YDR363W, strain ESC2, stronger effect = lower value 0.989 | locus YER002W, strain NOP16, stronger effect = lower value 1 | locus YJR075W, strain HOC1, stronger effect = lower value 0.983 | locus YNL153C, strain GIM3, stronger effect = lower value 0.986 | locus YNL175C, strain NOP13, stronger effect = lower value 1.01 | locus YNL197C, strain WHI3, stronger effect = lower value 1.01 | locus YNL224C, strain SQS1, stronger effect = lower value 0.992 | locus YNL322C, strain KRE1, stronger effect = lower value 1.01 | locus YOR083W, strain WHI5 (second series), stronger effect = lower value 0.988 | locus YPL055C, strain LGE1, stronger effect = lower value 1
